# Results as given in PubChem BioAssay (NCATS).
# “And” between values parts separate entries of the source, which are not always exact repeats. Identical values can stand only once. Results filed as inconclusive are left out. Values without a mark were called inactive. The source made the active and inactive calls. Calls follow the shape of the dose curve; as a rule, active = well fitted curve in the direction sought with a large enough effect; inconclusive = small, poorly fitted or top-dose-only effect, or another doubt; inactive = no such curve, though single readings can be large; an effect the other way counts as inactive or inconclusive.
# Experiments:
# [1] = target: Cellular tumor antigen p53 (Homo sapiens) (UniProt P04637); assay: Primary qHTS for small molecule compounds that upregulate eGFP-tagged delta133p53alpha (in N-terminal) cells. (AID 2060322); conditions: NCI-H358 eGFP-delta133p53alpha fluorescence, 24 h; activation: hits give high values; also: nearly all actives have a fitted effect of over 75% in size;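 as to activation: series mostly up to about 56 µM; 0% = DMSO vehicle and 100% = reference activator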
# Method in brief: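 NCI-H358 cells pre-induced 24 h with 10 ng/ml doxycycline to express N-terminal eGFP-delta133p53alpha, then dosed 24 h at 37C without doxycycline; fixed, Hoechst-stained, GFP intensity by laser scanning cytometry, normalized to DMSO (0%) and 57.5 uM 5-azacytidine (100%).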
# [2] = target: Aldehyde dehydrogenase, mitochondrial (Homo sapiens) (UniProt P05091); assay: qHTS for Inhibitors of the Aldehyde Dehydrogenase Family (ALDH2) Primary screen (AID 2061308); also: nearly all actives have a fitted effect of over 55% in size
# [3] = target: Retinaldehyde dehydrogenase 3 (Homo sapiens) (UniProt P47895); assay: qHTS for Inhibitors of the Aldehyde Dehydrogenase Family (ALDH1A3) Confirmatory screens (AID 2061311); also: nearly all actives have a fitted effect of over 60% in size
# [4] = target: Retinaldehyde dehydrogenase 3 (Homo sapiens) (UniProt P47895); assay: qHTS for Inhibitors of the Aldehyde Dehydrogenase Family (ALDH1A3) Validation screen (AID 2061312); also: nearly all actives have a fitted effect of over 45% in size
# [5] = target: Retinal dehydrogenase 2 (Homo sapiens) (UniProt O94788); assay: qHTS for Inhibitors of the Aldehyde Dehydrogenase Family (ALDH1A2) Confirmation screens (AID 2061314); also: nearly all actives have a fitted effect of over 65% in size
# [6] = target: Retinaldehyde dehydrogenase 3 (Homo sapiens) (UniProt P47895); assay: qHTS for Inhibitors of the Aldehyde Dehydrogenase Family (ALDH1A3) Primary screen (AID 2061315)
# [7] = target: Aldehyde dehydrogenase 1A1 (Homo sapiens) (UniProt P00352); assay: qHTS for Inhibitors of the Aldehyde Dehydrogenase Family (ALDH1A1) Confirmatory screens (AID 2061316); also: nearly all actives have a fitted effect of over 65% in size
# Potency is read from the fitted curve at half-maximal effect.
# Chain of Cellular tumor antigen p53 (Homo sapiens) (P04637 whole entry, looked up): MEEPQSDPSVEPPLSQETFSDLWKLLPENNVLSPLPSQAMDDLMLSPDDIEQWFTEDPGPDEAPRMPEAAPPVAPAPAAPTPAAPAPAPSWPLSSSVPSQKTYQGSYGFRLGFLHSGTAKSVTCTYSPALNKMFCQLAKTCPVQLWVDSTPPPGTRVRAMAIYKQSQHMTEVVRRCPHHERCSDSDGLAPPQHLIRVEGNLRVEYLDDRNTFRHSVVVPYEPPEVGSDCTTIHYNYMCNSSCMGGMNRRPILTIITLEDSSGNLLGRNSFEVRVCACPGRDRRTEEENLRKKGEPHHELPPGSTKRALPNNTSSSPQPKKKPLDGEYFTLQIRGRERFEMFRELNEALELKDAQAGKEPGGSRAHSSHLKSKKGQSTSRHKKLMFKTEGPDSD
smiles,measurement,setting,value
COc1cc(C(=O)OC[C@H]2O[C@@H](Oc3ccccc3/C=C/C(=O)O)[C@H](O)[C@@H](O)[C@@H]2O)cc(OC)c1OC,activation,[1],1.53%
same,Potency,[2],inactive
same,Potency,[3],9.79 µM (active)
NC(=O)[C@@H]1CC[C@H](c2ccc(OCc3ccccc3F)cc2)N1,activation,[1],-11.6%
same,Potency,[2],inactive
COc1ccc(CC2C(=O)NC(C)C(=O)N(C)C3Cc4ccc(cc4)Oc4cc(ccc4OC4OC(CO)C(O)C(O)C4O)CC(C(=O)NC(C)C(=O)NC(C)C(=O)N2C)N(C)C3=O)cc1 (stereo not drawn),Potency,[1],5.09 µM (active)
same,Potency,[2],inactive
same,Potency,[3],4.78 µM (active)
CC1(C)C(O)CCC2(C)C1C(O)C=C1COC(=O)C12O (stereo not drawn),activation,[1],3.82%
same,Potency,[2],inactive
O=[N+]([O-])c1ccc(-[n+]2nc(-c3ccccc3)nn2-c2ccc(I)cc2)cc1,activation,[1],-2.39%
same,Potency,[2],inactive
same,Potency,[3],11.3 µM (active)
same,Potency,[4],17.8 µM (active)
Fc1ccc(CN2CCC(Nc3ccc(C(F)(F)F)nn3)CC2)cc1F,activation,[1],-6.21%
same,Potency,[2],inactive
COC(=O)C1=CO[C@@H](O[C@@H]2O[C@H](CO[C@@H]3O[C@H](COC(=O)/C=C/c4ccc(O)cc4)[C@@H](O)[C@H](O)[C@H]3O)[C@@H](O)[C@H](O)[C@H]2O)[C@@H]2C(CO)=CC[C@H]12,activation,[1],-3.05%
same,Potency,[2],inactive
COc1ccc(/C=C/C(=O)N2CCCC2)cc1,activation,[1],2.68%
same,Potency,[2],inactive
CN(C)CCCCCCNC(=O)c1cccc(-c2cc(O)c3ncccc3c2)c1,activation,[1],0.333%
same,Potency,[2],inactive
same,Potency,[3],8.96 µM (active)
same,Potency,[5],inactive
CC1=CC(=O)CC(C)(C)C1CO[C@@H]1O[C@H](CO)[C@@H](O)[C@H](O)[C@H]1O (stereo partly drawn),activation,[1],6.25%
same,Potency,[2],inactive
CNC(=S)NS(=O)(=O)c1cc(CCNC(=O)c2cc(Cl)ccc2OC)ccc1OC,activation,[1],-6.68%
same,Potency,[2],inactive
same,Potency,[3],inactive
same,Potency,[4],inactive
same,Potency,[5],inactive
same,Potency,[6],inactive
same,Potency,[7],11.3 µM (active)
CO/N=C(/C(=O)N[C@@H]1C(=O)N2C(C(=O)O)=C(CSC(=O)c3ccco3)CS[C@H]12)c1csc(N)n1,activation,[1],-18.6% and -3.67%
same,Potency,[2],17.8 µM (active)
same,Potency,[3],7.12 µM (active)
same,Potency,[5],28.3 µM (active)
same,Potency,[6],inactive
same,Potency,[7],5.65 µM (active)
CCC(=O)N1CCc2cc(OC)c(O)cc2C1,activation,[1],-7.64%
same,Potency,[2],inactive
same,Potency,[4],22.4 µM (active)
O=C(NCc1cccc(O)c1)c1cc2cc(F)ccc2[nH]1,activation,[1],0%
same,Potency,[2],inactive
same,Potency,[4],inactive
same,Potency,[6],inactive
O=C(O)C1(c2ccc(-c3ccc(Cl)c(Cl)c3)c(F)c2)CC1,activation,[1],-12.9%
same,Potency,[2],inactive
same,Potency,[4],44.7 µM (active)
COc1cc(OC)c(NC(=O)c2ccc(Cc3cc4c(cc3C)C(C)(C)CCC4(C)C)o2)c(OC)c1,activation,[1],10.5%
same,Potency,[2],inactive
same,Potency,[3],4 µM (active)
same,Potency,[5],5.65 µM (active)
same,Potency,[7],5.04 µM (active)
Cc1cccc2c1CC[C@H](CN1CCC(c3c(Cl)cccc3Cl)CC1)C[C@@H]2O,activation,[1],11.9% and -7.16%
same,Potency,[2],inactive
same,Potency,[4],inactive
same,Potency,[6],inactive
CC(C)c1cc2c(c(O)c1O)[C@@]13CCCC(C)(C)C1[C@@H](O)[C@@H]2OC3=O (stereo partly drawn),activation,[1],-5.34%
same,Potency,[2],inactive
same,Potency,[3],13.9 µM (active)
same,Potency,[6],4.47 µM (active)
CC(=O)c1c(O)cc2cccc3c2c1CC(C)(O)O3 (stereo not drawn),activation,[1],6.11%
same,Potency,[2],inactive
same,Potency,[3],12.7 µM (active)
same,Potency,[6],inactive
Cc1ccc(C(=O)Nc2noc3ccccc23)cc1,activation,[1],-1%
same,Potency,[2],inactive
same,Potency,[3],1.27 µM (active)
same,Potency,[5],inactive
same,Potency,[6],5.01 µM (active)
same,Potency,[7],inactive
O=C(Nc1nc2ccc([N+](=O)[O-])cc2s1)C1CCCCC1,activation,[1],17.2%
same,Potency,[2],inactive
same,Potency,[4],3.98 µM (active)
Cc1ccc(-c2cn3c4c(sc3n2)CCCC4)cc1,activation,[1],11%
same,Potency,[2],inactive
same,Potency,[4],25.1 µM (active)
Cn1c(=O)cc(N2CCCC(N)C2)n(Cc2ccccc2C#N)c1=O (stereo not drawn),activation,[1],0%
same,Potency,[2],inactive
same,Potency,[4],inactive
same,Potency,[6],inactive
O=C(Nc1cc2cc[nH]c2cn1)c1ccccc1,activation,[1],-10%
same,Potency,[2],inactive
same,Potency,[4],39.8 µM (active)
O=C(COc1ccc(Cl)cc1)NC1CCC(NC(=O)COc2ccc(Cl)cc2)CC1 (stereo not drawn),activation,[1],-5.25%
same,Potency,[2],inactive
same,Potency,[4],inactive
same,Potency,[6],inactive
C[C@H](Oc1cc(-c2cnn(C3CCNCC3)c2)cnc1N)c1c(Cl)ccc(F)c1Cl,activation,[1],14.8%
same,Potency,[2],inactive
same,Potency,[4],inactive
same,Potency,[6],inactive
